High-throughput results (PubChem BioAssay)
The full list was thinned out, with hits kept by preference.
RMI-FANCM inh: blocks RMI1/RMI2 complex binding to FANCM MM2 peptide; Fluorescence polarization, RMI core complex with F-MM2 peptide; active compounds read low; FP signal (polarization) at 33 µM; 0.58% of 70,000 active; in the data active means FP signal below about 40
* = called active by the depositor; ! = a repeat was not active.

SMILES | RMI-FANCM inh
CCN1C(=O)/C(=C/c2c(C)c(C#N)c(=O)n(C)c2N2CCN(c3ccc(F)cc3)CC2)SC1=S | 15*
COc1ccc(Oc2ccc([N+](=O)[O-])cc2-c2nc(-c3ccccn3)no2)cc1 | 59
COc1ccc(C(=O)Nc2ccccc2Sc2c(Cl)cncc2Cl)cc1 | 57
Cc1cccc(Oc2nc3ccccn3c(=O)c2/C=C(\C#N)c2nc3ccccc3s2)c1 | 0*
CCOC(=O)CCC(=O)OC1C(OC2C(C)C(OC3CC(C)(OC)C(O)C(C)O3)C(C)C(=O)OC(CC)C(C)(O)C(O)C(C)C(=O)C(C)CC2(C)O)OC(C)CC1N(C)C (stereo not drawn) | 63
Cc1cc2cc(CNC(=O)c3ccccc3Cl)ccc2n1C | 30*
CNN1C(=O)c2cccc3cccc(c23)C1=O | 55
NC1=NC(=O)C(CC(=O)Nc2cc([N+](=O)[O-])ccc2Cl)S1 (stereo not drawn) | 57
CCOC(=O)c1cc([N+](=O)[O-])sc1NC(=O)c1ccc(S(=O)(=O)N2CCc3ccccc3C2)cc1 | 63
COc1ccc(C(F)(F)F)cc1NC(=O)CCCSc1ccc(NC(C)=O)nn1 | 66
CCOC(=O)c1c(C)oc2c(F)c(F)c(F)c(F)c12 | 62
CC(C)Oc1ccc(-c2noc(CN3C(=O)COc4cc(Cl)ccc43)n2)cc1 | 83
Cc1[nH]c2ccccc2c1C(c1ccco1)c1c(C)[nH]c2ccccc12 | 135
Cc1nc(-n2nc(-c3ccco3)cc2NC(=O)c2ccco2)[nH]c(=O)c1C | 46
Oc1c(Cl)cc(Cl)cc1/C=N\NC(=S)Nc1cc(C(F)(F)F)cc(C(F)(F)F)c1 | 79
CC(C)(C)c1cc(C(C)(C)C)c(NP(=S)(OCc2ccccc2)c2ccccc2)c(C(C)(C)C)c1 (stereo not drawn) | 58
N=C(N)c1ccc(OCCCCCOc2ccc(C(=N)N)cc2)cc1 | -2*!
Cc1ccc(=O)n(S(=O)(=O)c2ccc(F)cc2F)n1 | 54
Cc1cc(=O)oc2cc(O)ccc12 | 51
CSC(=NC(C)(C)C)N/N=C\c1cc(Cl)cc(Cl)c1O | 70
CCN(CC)CCN(C(=O)c1ccc(S(=O)(=O)N(CC)c2ccccc2)cc1)c1nc2ccc(C)cc2s1 | 101
COc1ccc2nc(-n3nc(C)cc3NC(=O)C3CC3)sc2c1 | 63
CSc1ccc(Oc2ccc(N)cn2)cc1 | 56
CCOC(=O)/C(C#N)=C/c1ccc(OC)s1 | 55
CN1CCN(C(CNS(=O)(=O)c2ccc3c(c2)OCCO3)c2ccc3c(c2)CCCN3C)CC1 (stereo not drawn) | 63
SMILES | RMI-FANCM inh
O=[N+]([O-])c1ccc(Sc2ccccc2)c(Cl)c1 | 53
COc1cc(CSCc2csc(NC(=O)COc3ccc(F)cc3)n2)cc(OC)c1 | 60
COc1ccc(C(O)=C2C(=O)C(=O)N(Cc3cccnc3)C2c2ccc(Cl)c(Cl)c2)cc1F (stereo not drawn) | 62
CCOc1cccc2c1Oc1[nH]c(-c3cccc(OC)c3O)nc(=S)c1C2 | 12*
CC1CN(CC(O)COC2CCCC2)CC(C)O1 (stereo not drawn) | 64
Cc1cc(=O)[nH]c(-n2nc(C)cc2NC(=O)/C=C/c2ccc3c(c2)OCO3)n1 | 54
COc1ccccc1NC(=O)N1CCn2cccc2C1c1ccc(Br)cc1 (stereo not drawn) | 56
COc1ccc(-c2ccnc(SCC(=O)NCCSCc3ccco3)n2)cc1 | 58
Cc1ccc(CN2CCc3nc(SCC(=O)Nc4ccc(C)c(C)c4)[nH]c(=O)c3C2)cc1 | 54
Fc1ccc2nc(Nc3nnc(-c4ccco4)o3)sc2c1 | 80
Cc1cc(SCC(N)=O)nc2ccccc12 | 71
CCCN1CCCc2cc(CCNC(=O)C(C)(C)C)ccc21 | 16*
Cc1ccc(NC(=O)Cc2ccc(F)cc2)cc1N1CCCCC1=O | 65
Cc1cc(=O)oc2c(O)c(O)ccc12 | 66
CCCCCOc1ccc(C(=O)NN)cc1 | 55
CCN1CCN(c2nc3ccccc3nc2C(C#N)S(=O)(=O)c2cccs2)CC1 (stereo not drawn) | 69
N#CC(=C(O)c1ccccc1Br)c1nc2ccccc2[nH]1 | 14*
N#Cc1c(-c2ccc3c(c2)OCO3)nc(N2CCCCC2)[nH]c1=O | 23*
C[C@]12CC[C@@H](O)CC1CCC1C2CC[C@](C)(C(=O)O)C1/C=C1/Nc2ccccc2C1=O (stereo partly drawn) | 38
COC(=O)c1ccc2nc(NC(=O)c3cc(-c4cccs4)nc4ccccc34)sc2c1 | 85
COc1cccc(/C=N\n2nnc3c(sc4nc(C)cc(C)c43)c2=O)c1 | 43
CCOc1cc(C(=O)Nc2nnc(SCC(=O)N3CCCc4ccccc43)s2)cc(OCC)c1OCC | 53
O=C(/C=C/c1ccccc1)Nc1nnc(SCC(=O)Nc2cc(C(F)(F)F)ccc2Cl)s1 | 92
COc1ccc(S(=O)(=O)Cc2nc(-c3ccc(C)cc3)no2)cc1OC | 72
Cc1ccc(C)c(S(=O)(=O)n2cccn2)c1 | 63
SMILES | RMI-FANCM inh
COc1ccc(-c2noc(C3CCN(S(=O)(=O)c4ccc(OC)cc4)CC3)n2)cc1 | 58
CCOC(=O)c1ccc(NC(=O)C(CC(C)C)N2C(=O)C3C4C=CC(C4)C3C2=O)cc1 (stereo not drawn) | 71
CCOc1ccccc1N=c1oc2c3c4c(cc2cc1C(=O)Nc1ccccc1OC)CCCN4CCC3 | 33*
Cc1ccc(S(=O)(=O)N=C2C=CC(=O)C(Cl)=C2)c(C)c1 | -12*
COC(=O)N1CCc2c(sc(NC(=O)c3cccs3)c2-c2nc3ccccc3s2)C1 | 76
CC(=O)O[C@H]1CC[C@@]2(C)C(C[C@H](OC(C)=O)[C@@]3(C)C4=CC(=O)OC(c5ccoc5)[C@]4(C)CCC23)C1(C)C (stereo partly drawn) | 55
C=C1C2CC[C@@]3(C)[C@H](c4ccoc4)OC(=O)C[C@]13O[C@H]1CC(O)C(C)(C)C(CC(=O)OC)[C@@]21C (stereo partly drawn) | 58
CC(NS(=O)(=O)c1ccc(Oc2cccc(Cl)c2C#N)cc1)C(C)(C)C (stereo not drawn) | 58
